Reference: PubChem BioAssay AID1159580 (chemical genetic matrix, 2015)
In all, about 5,500 compounds went through this assay and about 2,000 (36%) were called active. Inconclusive results (about 18%) are left out. Rule as the data show it: active = normalized growth mostly below about 0.91 (no sharp cut-off); inconclusive = no clear call, values can overlap the other calls; inactive = mostly above about 0.92. The list shows a part of the results.

Test: chemical genetic growth profiling, strain panel (AID 1159580);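 also: tested at 20 µM; growth read once vehicle control cultures reached saturation at 30 °C; 1 = growth at the plate median or of vehicle wells; lower values mean less growth of the strain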
Details: growth OD

Measured: normalized growth

Nc1ccc(S(=O)(=O)NC(=O)c2ccccc2)cc1
inactive: S. cerevisiae deletion strains, locus YJR066W, strain TOR1, active compounds read low 0.932 | S. cerevisiae deletion strains, locus YJR075W, strain HOC1, active compounds read low 1.02 | S. cerevisiae deletion strains, locus YKL009W, strain mrt4, active compounds read low 1.02 | S. cerevisiae deletion strains, locus YKL068W, active compounds read low 1.01 | S. cerevisiae deletion strains, locus YKL085W, strain MDH1 (second series), active compounds read low 1 | S. cerevisiae deletion strains, locus YKL085W, strain MDH1, active compounds read low 1 | S. cerevisiae deletion strains, locus YKL160W, strain elf1, active compounds read low 1.01 | S. cerevisiae deletion strains, locus YKL190W, strain CNB1, active compounds read low 1.01 | S. cerevisiae deletion strains, locus YKR001C, strain vps1, active compounds read low 1.03 | S. cerevisiae deletion strains, locus YKR026C, strain gcn3, active compounds read low 0.969 | S. cerevisiae deletion strains, locus YKR091W, strain srl3, active compounds read low 0.978 | S. cerevisiae deletion strains, locus YLL001W, strain dnm1, active compounds read low 0.995 | S. cerevisiae deletion strains, locus YLL026W, active compounds read low 1 | S. cerevisiae deletion strains, locus YLL041C, strain sdh2, active compounds read low 0.992 | S. cerevisiae deletion strains, locus YLR027C, strain aat2, active compounds read low 0.996 | S. cerevisiae deletion strains, locus YLR039C, strain RIC1, active compounds read low 0.834 | S. cerevisiae deletion strains, locus YLR058C, strain SHM2, active compounds read low 1.01 | S. cerevisiae deletion strains, locus YLR102C, strain apc9, active compounds read low 1.01 | S. cerevisiae deletion strains, locus YLR113W, strain HOG1, active compounds read low 0.968 | S. cerevisiae deletion strains, locus YLR221C, strain rsa3, active compounds read low 0.976 | S. cerevisiae deletion strains, locus YLR258W, strain gsy2, active compounds read low 0.987 | S. cerevisiae deletion strains, locus YLR262C, strain YPT6 (second series), active compounds read low 0.979 | S. cerevisiae deletion strains, locus YLR262C, strain YPT6, active compounds read low 1.01 | S. cerevisiae deletion strains, locus YLR268W, strain sec22, active compounds read low 1.04 | S. cerevisiae deletion strains, locus YLR320W, strain mms22, active compounds read low 0.985 | S. cerevisiae deletion strains, locus YLR330W, strain CHS5, active compounds read low 1.01 | S. cerevisiae deletion strains, locus YLR342W, strain FKS1 (second series), active compounds read low 1.02 | S. cerevisiae deletion strains, locus YLR342W, strain FKS1, active compounds read low 0.998 | S. cerevisiae deletion strains, locus YLR357W, strain rsc2, active compounds read low 0.977 | S. cerevisiae deletion strains, locus YLR370C, strain arc18, active compounds read low 0.991 | S. cerevisiae deletion strains, locus YLR371W, strain rom2, active compounds read low 1.02 | S. cerevisiae deletion strains, locus YLR384C, strain iki3, active compounds read low 0.998 | S. cerevisiae deletion strains, locus YLR418C, strain cdc73, active compounds read low 1.02 | S. cerevisiae deletion strains, locus YML016C, strain PPZ1, active compounds read low 1.04 | S. cerevisiae deletion strains, locus YML032C, strain rad52, active compounds read low 1.03 | S. cerevisiae deletion strains, locus YML120C, strain ndi1, active compounds read low 0.972 | S. cerevisiae deletion strains, locus YML124C, strain tub3, active compounds read low 1.01 | S. cerevisiae deletion strains, locus YMR058W, strain fet3, active compounds read low 0.981 | S. cerevisiae deletion strains, locus YMR078C, strain ctf18, active compounds read low 1.01 | S. cerevisiae deletion strains, locus YMR125W, strain sto1, active compounds read low 0.977 | S. cerevisiae deletion strains, locus YMR129W, active compounds read low 0.989 | S. cerevisiae deletion strains, locus YMR205C, strain PFK2, active compounds read low 1 | S. cerevisiae deletion strains, locus YMR223W, strain ubp8, active compounds read low 1.01 | S. cerevisiae deletion strains, locus YMR231W, strain pep5, active compounds read low 0.981 | S. cerevisiae deletion strains, locus YMR263W, strain SAP30, active compounds read low 1.01 | S. cerevisiae deletion strains, locus YMR307W, strain GAS1, active compounds read low 0.878 | S. cerevisiae deletion strains, locus YNL067W, strain RPL9B, active compounds read low 1.01 | S. cerevisiae deletion strains, locus YNL071W, strain lat1, active compounds read low 0.977 | S. cerevisiae deletion strains, locus YNL183C, strain NPR1, active compounds read low 0.95 | S. cerevisiae deletion strains, locus YNL209W, strain ssb2, active compounds read low 0.971 | S. cerevisiae deletion strains, locus YNL233W, strain BNI4, active compounds read low 1.01 | S. cerevisiae deletion strains, locus YNL248C, strain rpa49, active compounds read low 1 | S. cerevisiae deletion strains, locus YNL250W, strain rad50, active compounds read low 1 | S. cerevisiae deletion strains, locus YNL271C, strain bni1, active compounds read low 1.01 | S. cerevisiae deletion strains, locus YNL298W, strain CLA4, active compounds read low 1.02 | S. cerevisiae deletion strains, locus YNL307C, strain MCK1, active compounds read low 1.03 | S. cerevisiae deletion strains, locus YNL322C, strain KRE1 (second series), active compounds read low 0.964 | S. cerevisiae deletion strains, locus YNR049C, strain mso1, active compounds read low 0.981 | S. cerevisiae deletion strains, locus YNR052C, strain pop2, active compounds read low 1.01 | S. cerevisiae deletion strains, locus YOL006C, strain TOP1, active compounds read low 1 | S. cerevisiae deletion strains, locus YOL012C, strain htz1 1.35 | S. cerevisiae deletion strains, locus YOL147C, strain pex11, active compounds read low 1.02 | S. cerevisiae deletion strains, locus YOR001W, strain rrp6, active compounds read low 0.954 | S. cerevisiae deletion strains, locus YOR061W, strain CKA2, active compounds read low 1 | S. cerevisiae deletion strains, locus YOR069W, strain VPS5, active compounds read low 1.01 | S. cerevisiae deletion strains, locus YOR070C, strain gyp1, active compounds read low 0.996 | S. cerevisiae deletion strains, locus YOR080W, strain dia2, active compounds read low 0.981 | S. cerevisiae deletion strains, locus YOR083W, strain WHI5, active compounds read low 0.966 | S. cerevisiae deletion strains, locus YOR106W, strain vam3, active compounds read low 0.999 | S. cerevisiae deletion strains, locus YOR136W, strain idh2, active compounds read low 1.01 | S. cerevisiae deletion strains, locus YOR144C, strain elg1, active compounds read low 1.01 | S. cerevisiae deletion strains, locus YOR184W, strain ser1, active compounds read low 1.03 | S. cerevisiae deletion strains, locus YOR231W, strain MKK1, active compounds read low 0.996 | S. cerevisiae deletion strains, locus YOR265W, strain rbl2, active compounds read low 0.997 | S. cerevisiae deletion strains, locus YOR270C, strain vph1, active compounds read low 0.96 | S. cerevisiae deletion strains, locus YOR290C, strain snf2, active compounds read low 0.993 | S. cerevisiae deletion strains, locus YOR316C, strain cot1, active compounds read low 1 | S. cerevisiae deletion strains, locus YPL051W, strain arl3, active compounds read low 1.01 | S. cerevisiae deletion strains, locus YPL078C, strain atp4, active compounds read low 1.04 | S. cerevisiae deletion strains, locus YPL106C, strain sse1, active compounds read low 0.976 | S. cerevisiae deletion strains, locus YPL240C, strain hsp82, active compounds read low 0.983 | S. cerevisiae deletion strains, locus YPL256C, strain CLN2, active compounds read low 0.984 | S. cerevisiae deletion strains, locus YPR119W, strain clb2, active compounds read low 1.02 | S. cerevisiae deletion strains, locus YPR141C, strain kar3, active compounds read low 1.02 | S. cerevisiae deletion strains, locus YPR163C, strain tif3, active compounds read low 1.02 | S. cerevisiae deletion strains, locus YPR167C, strain met16, active compounds read low 1.01 | S. cerevisiae deletion strains, strain wtn01, active compounds read low 1.01 | S. cerevisiae strains, strain wild type, active compounds read low 1.01
